ELG1 repair inh: qHTS screen for small molecules that inhibit ELG1-dependent DNA repair in human embryonic kidney (HEK293T) cells expressing luciferase-tagged ELG1 | Potency, µM (series often up to 46.1 µM), for the others: at the top dose activity change, negative = inhibition, hits mostly inhibitors | AID 504467, 2011 | HEK293T ELG1-luciferase reporter, luminescence, 16 h; DNA damage induced by 5-fluorouridine | actives 2.3% (n = 330,000); also: potency is read from the fitted curve at half-maximal effect; nearly all actives have a fitted effect of over 55% in size
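Quantitative HTS, concentration-response format. 2,000 cells/well co-treated with 5-fluorouridine and compound, 16 hr in 5% CO2 at 37 °C; ONE-Glo luminescence read after 30 min.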
TDP1 cell noCPT: qHTS for Inhibitors of human tyrosyl-DNA phosphodiesterase 1 (TDP1): qHTS in cells in absence of CPT. DT40 Tdp1-/- hTDP1 cells, no CPT, ATP luminescence, 48 h. Potency, µM (doses to about 46.2 µM), without a hit: at the highest dose activity change, negative = growth inhibition, usual class: inhibitors. actives 15% (n = 420,000). AID 686978, 2013; also: potency is read from the fitted curve at half-maximal effect; nearly all actives have a fitted effect of over 55% in size
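Chicken DT40 Tdp1-/- cells complemented with human TDP1, screened without camptothecin (DMSO vehicle only), 400 cells/well. Compounds pin-transferred, cells incubated at 37 °C for at least 48 hr. Growth read as ATP-dependent luminescence (CellTiter-Glo, 30 min at RT).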
IL1B secr inh: qHTS for Inhibitors of Inflammasome Signaling: IL-1-beta AlphaLISA Primary Screen; activity change, % at 57.5 µM; THP-1 LPS/ATP IL-1B secretion, AlphaLISA, 16 h; stronger effect = lower value; actives 4.7% (n = 360,000); AID 743279, 2014; in the data active = activity change below about -50%; inconclusive = mostly about -30% to -49%
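THP-1 cells pretreated 1 hr with compounds (up to 57.5 uM final), then stimulated with LPS (250 ng/mL final) plus ATP (1.25 mM final); secreted IL-1B measured by AlphaLISA after 16 hr, decreased signal indicating inhibition.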
HT1080 IDH1KD tx: qHTS for induction of synthetic lethality in tumor cells producing 2HG: qHTS for the HT-1080-IDH1KD cell line; actives 2% (n = 360,000); HT-1080 IDH1 knockdown viability, ATP luminescence, 48 h; Potency, µM (highest dose often 46.1 µM), for the others: at the highest dose activity, negative = toxicity, actives largely listed as cytotoxic;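 also: potency is read from the fitted curve at half-maximal effect; 0% = DMSO wells and -100% = cell-free medium wells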
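Viability of IDH1-knockdown HT-1080 fibrosarcoma cells was assessed by CellTiter-Glo after 48 h at 37 °C with titrated compound; concentration-effect curves were classified by fit quality and response size.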
DT40 TDP1 CPT: qHTS for Inhibitors of human tyrosyl-DNA phosphodiesterase 1 (TDP1): qHTS in cells in presence of CPT | chicken DT40 Tdp1-/-;hTDP1 cells + 20 nM CPT, ATP luminescence, 48 h | Potency, µM (highest dose often 46.2 µM), without a hit: at the top dose activity change, negative = growth inhibition, usual class: inhibitors | actives 12% (n = 420,000) | AID 686979, 2013; also: potency is read from the fitted curve at half-maximal effect; nearly all actives have a fitted effect of over 55% in size
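Cell growth measured by CellTiter-Glo luminescence after a minimum 48 h, 37 C compound exposure with 20 nM CPT in Tdp1-knockout DT40 cells stably expressing hTDP1, seeded 400/well; qHTS titration format.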
HT1080-NT tox: qHTS for induction of synthetic lethality in tumor cells producing 2HG: qHTS for the HT-1080-NT fibrosarcoma cell line | AID 686970, 2013 | HT-1080-NT fibrosarcoma viability, CellTiter-Glo ATP luminescence, 48 h | Potency, µM (highest dose often 46.1 µM), for inactives: at the highest dose activity, negative = less viability, usual class: cytotoxic | actives 1.6% (n = 360,000);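 also: NT is the 2HG producing partner of a matched IDH1 knockdown line; potency is read from the fitted curve at half-maximal effect; 0% = DMSO-treated cells and -100% = media-only wells without cells; nearly all actives have a fitted effect of over 55% in size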
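750 cells/well, RPMI + 5% FBS; 2 h settle, compound pin-transfer, 48 h at 37 degrees C. CellTiter-Glo 10 min RT, luminescence. Normalized to DMSO and media-only wells.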
The depositor's hits bear a star; u = inconclusive; x = not tested or not shown; ! = repeats disagree; [ ] = another dose, or the depositor's remark. Hits are enriched below; roughly 19% of the tested compounds scored in any of these assays. Unless noted, calls follow the shape of the dose curve; as a rule, active = well fitted curve in the direction sought with a large enough effect; inconclusive = small, poorly fitted or top-dose-only effect, or another doubt; inactive = no such curve, though single readings can be large; an effect the other way counts as inactive or inconclusive. Unless noted, % is scaled to controls: 0 for no effect and ±100 for the full control effect.

SMILES	ELG1 repair inh	TDP1 cell noCPT	IL1B secr inh	HT1080 IDH1KD tx	DT40 TDP1 CPT	HT1080-NT tox
CN1C(=O)CCS(=O)(=O)[C@H]1c1ccc(Cl)cc1	x	2%	x	x	-7%	x
O=C(O)[C@@H]1Cc2[nH]cnc2C(c2cccnc2)N1 (some centres undefined)	x	4%[9.04 µM]	x	x	11%[9.04 µM]	x
CCOc1ccc(-c2cn3c(n2)sc2cc(C(=O)N4CCCC(C)C4)ccc23)cc1 (centres undefined)	x	6.5µM*	x	x	10µM*	x
CC1CC(NC(=O)C2C3CCC(O3)C2C(=O)O)CC(C)(C)C1 (centres undefined)	u	1%	52	u	6%	u
O=c1ccc2cc(O[C@@H]3O[C@@H](CO)[C@H](O)[C@@H](O)[C@@H]3O)c(O)cc2o1	-1%	29%	47	0%	1%	8%
Cc1nn(-c2nc3ccccc3s2)c(C)c1Oc1ccccc1O	u	u	-79*	13µM*	18µM*	13µM*
C[C@H]1CCC/C=C/[C@@H]2C[C@H](O)C[C@H]2[C@@H](O)/C=C/C(=O)O1	x	0.58µM*	-54*	0.15µM*	0.18µM*	u
O=C1NC(=O)C(Nc2ccccc2)C(=O)N1	x	-11%	10	14%	-2%	-1%
COc1ccc(C(Nc2cccc([N+](=O)[O-])c2)P(=O)(OC(C)C)OC(C)C)cc1 (centres undefined)	0%	16µM*	-12	-17%	16µM*	-26%
COc1cc(/C=C/c2nc3ccccc3c(=O)n2-c2cccc(O)c2)ccc1O	u	18µM*	-23	u	u	-24%
CCOP(=O)(Cc1cc(C(C)=O)c(C)o1)OCC	-4%	-12%	-27	-4%	-17%	-3%
CC1=CC(=O)NP(=O)(Oc2ccc3ccccc3c2)N1 (centres undefined)	u	10µM*	24	-1%	9.2µM*	3%
c1cnc(N2CCCC3(CCNCC3)C2)nc1	x	-24%	x	x	-2%	x
COC(=O)[C@@H](N)CCCN/C(N)=N/[N+](=O)[O-]	x	-24%	x	x	u	x
Nc1c(C(=O)NCCN2CCOCC2)c2nc3ccccc3nc2n1Cc1ccco1	21µM*	15µM*	-24	-12%	u	-4%
FC(F)(F)c1ccccc1CCN1CCNCC1	-3%	22%	14	-19%	-8%	0%
O=C(c1ccccc1)C(Cc1ccccc1)N1CCOCC1 (centres undefined)	x	-16%	4	16%	0%	8%
CC12CCC3C(CCC4(O)CC(O)CCC34C=NO)C1(O)CCC2C1=COC(=O)C1 (centres undefined)	x	8.2µM*	-104*	0.58µM*	16µM*	0.82µM*
Cc1ccc2c(c1Cl)NC(C(=O)O)C1CC(Sc3ccccc3[N+](=O)[O-])C(Cl)C21 (centres undefined)	-10%	3%	18	-17%	-21%	-19%
CN1c2ccc([N+](=O)[O-])cc2CC2(C(=O)NC(=O)N(c3ccccc3)C2=O)C1c1ccccc1 (centres undefined)	-26%	18µM*	19	-10%	13µM*	-8%
Cc1ccc2c(c1)N(C(=O)CCC(=O)N1CCC3(CC1)OCCO3)CC(C)O2 (centres undefined)	-10%	-28%	-12	8%	-9%	0%
O=C1CN=C(c2cccc(Br)c2)c2cc(Br)ccc2N1	u	16µM*	u	u	-4%	u
CC/C(=N\Nc1ccccc1)c1c(O)[nH]c(=O)[nH]c1=O	4.1µM*	1%	-12	3.3µM*	-8%	u
CN1C(=O)C(C)(C2=CCCCC2)C(=O)NC1=S (centres undefined)	x	-1%	13	11%	14%	6%
O=c1c(C=NCc2cccs2)c(O)n(C2CCCCC2)c(=O)n1C1CCCCC1	-13%	u	-6	-25%	-26%	-13%
SMILES	ELG1 repair inh	TDP1 cell noCPT	IL1B secr inh	HT1080 IDH1KD tx	DT40 TDP1 CPT	HT1080-NT tox
COC(=O)C1=C(c2ccccc2OCc2ccccc2)C[C@@H]2CC[C@H]1N2C(=O)NCc1ccc(C(F)(F)F)cc1	-28%	u	u	-28%	u	-13%
C[C@H](CO)N1C[C@H](C)[C@@H](CN(C)C(=O)NC2CCCCC2)Oc2c(cccc2N(C)C)C1=O	17%	u	-1	-11%	u	0%
CC(C)(O)/C=C/C(=O)[C@](C)(O)C1[C@H](O)C[C@@]2(C)C3CC=C4C(C[C@H](O)[C@@H](O)C4(C)C)[C@]3(C)C(=O)C[C@]12C (some centres undefined)	u	0.33µM*	-87*	1.3µM*	0.29µM*	1.3µM*
Cc1ccc(N=Nc2cc(C)ccc2N)cc1	u	0%	10	u	-26%	u
C[C@H]1CC[C@]2(NC1)O[C@H]1C[C@H]3[C@@H]4CC[C@H]5C[C@@H](O[C@@H]6O[C@H](CO)[C@H](O[C@@H]7O[C@H](CO)[C@@H](O)[C@H](O[C@@H]8OC[C@@H](O)[C@H](O)[C@H]8O)[C@H]7O[C@@H]7O[C@H](CO)[C@@H](O)[C@H](O)[C@H]7O)[C@H](O)[C@H]6O)CC[C@]5(C)[C@H]4CC[C@]3(C)[C@H]1[C@@H]2C	x	1.7µM*	x	x	1.9µM*	x
CC(C)NC(=O)N1Cc2cc(C(=O)NC3CCCCC3)nc(-c3cccc(-c4cccnc4)c3)c2[C@@H]1CCO	x	10µM*	u	-24%	12µM*	-23%
C[C@@H](Cc1ccccc1)NCCC(c1ccccc1)c1ccccc1	x	6.4µM*	x	x	u	x
O=C(c1ccco1)c1cn(Cc2ccccc2Cl)c2ccccc12	8%	u	-16	u	18µM*	5%
Cc1cccc(NC(=O)c2cc3c(=O)n4ccccc4nc3n2C)c1C	x	0.65µM*	x	x	0.92µM*	x
O=C(NNc1c(F)c(F)cc(F)c1F)c1cc2ccccc2oc1=O	u	7%	18	-1%	-6%	11%
O=C(COc1ccccc1)N1CCN(C/C=C/c2ccccc2)CC1	-22%	21µM*	-13	1%	16µM*	3%
CC1CC(O)[C@]2(O)[C@]13CC(=O)OC[C@@]2(C)[C@@](C)(O)C(=O)C3 (some centres undefined)	x	25%	x	x	5%	x
O=C(Oc1ccccc1)N1CCC2(CC1)CN(C(c1ccccc1)c1ccccc1)C2	x	u	x	x	-12%	x
O=C(c1ccccc1)c1ccccc1N=Cc1c(O)[nH]c(=O)[nH]c1=O	6%	-1%	4	1%	2%	0%
O=C1NC(=S)NC(=O)C1=Cc1cccc2cc3ccccc3cc12	u	2.6µM*	-99*	u	5.2µM*	u
COC(=O)C1=C(c2ccc(Cl)c(C(F)(F)F)c2)C[C@@H]2CC[C@H]1N2C(=O)N1CCC(O)(c2ccc(Cl)cc2)CC1	u	u	-83*	u	u	u
